Test results taken from PubChem BioAssay.
Results filed as inconclusive are left out. Calls of active or inactive are those of the source.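 How the source made its calls, unless noted: active means viability loss from added drug above about 55%, and viability with drug at most 40%, in both replicates (limit read from the data, passing the limit was not always enough); inconclusive means both conditions met in only one replicate; inactive means neither replicate meets both conditions.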

Key:
[1] = reduced viability of SK-BR-3 breast cancer cells – cell-based, 24 h, human, pilot screen (AID 572;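 active means viability at or below 10% of carrier control in both of two separate runs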;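 further: compound exposure lasted between 18 and 24 h rather than exactly 24 h; 100% = carrier-treated control wells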); settings: SK-BR-3 viability, CellTiter-Glo luminescence, at 10 µM, stronger effect = lower value
[2] = HUVEC growth inhibition – cell-based, human, primary screen (AID 575;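 active means viability at or below 30% in both replicate assays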;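 further: 100% = median of untreated cell wells with 0.1% DMSO on each plate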); settings: HUVEC proliferation, CellTiter-Glo luminescence, 72 h; at 10 µM; stronger effect = lower value
[3] = H69AR cell proliferation blockers – human, duplicate replicates, primary screen (AID 580;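 active means viability at or under a set limit in both replicates, limit being median viability minus 3 SD, cut at about 48% in these data, passing the limit was not always enough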;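 further: 100% = mean luminescence of untreated wells and 0% = no signal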); settings: H69AR lung tumor cells viability, ATP luminescence, 72 h; at 10 µM; stronger effect = lower value
[4] = MRP1 drug-resistance reversers in H69AR cells – cell-based, doxorubicin co-treatment, pilot screen (AID 601); settings: CellTiter-Glo, 72 h, at 10 µM; for differential viability (reversal): stronger effect = higher value
[5] = yeast transport mutant growth inhibition pilot in 384-well plates, post-Golgi transport modulator project (AID 636; in the data active means inhibition above about 31%); settings: absorbance 615 nm, about 18 h, stronger effect = higher value
[6] = growth suppression of yeast trafficking mutant, preliminary HTS, modulators of trafficking downstream of Golgi apparatus project, 1536-format plate, OD 615 nm (AID 637; in the data active means inhibition above about 30%); settings: yeast transport mutant growth, absorbance 615 nm, 18 h; stronger effect = higher value
[7] = S. cerevisiae growth inhibition in permissive medium (OD615), pilot counter-assay for S. cerevisiae lifespan shortening project, permissive growth control (AID 705;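 active means growth inhibition above 25% in both replicates, a cutoff set 3 SD above the mean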); settings: OD615, 24 h, at 10 µM, stronger effect = higher value
[8] = S. cerevisiae growth inhibition in restrictive medium, OD615, pilot screen, restrictive growth control, yeast lifespan reduction project (AID 706;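 active means growth inhibition above a set limit, 3 SD over mean compound inhibition, in both replicates, cut at about 43% in these data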;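 further: modified DeaD lifespan yeast strain shifted to restrictive glucose medium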); settings: OD615, 48 h, at 10 µM, stronger effect = higher value
[9] = doxorubicin toxicity protection in MRP-1 cells – H69AR cells, CellTiter-Glo, duplicate, MRP-1 activator project, pilot screen (AID 807;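 active means viability increase at or above a cutoff of the median across tested compounds plus 3 SD, cut at about 8.5% in these data, passing the limit was not always enough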;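 further: compound pretreatment 18-22 h then 72 h combined with doxorubicin; 0% = doxorubicin alone and 100% = vehicle without doxorubicin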); settings: H69AR viability with doxorubicin, CellTiter-Glo luminescence; at 10 µM; stronger effect = higher value
[10] = viability of PTEN-null HCT116 cells – cell-based, HCT116 clonal line, CellTiter-Glo, pilot screen (AID 824;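 active means viability at or below 27.92% in each of two runs, the all-compound median minus 4 SD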;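 further: 0% = 20 µM Hyamine control and 100% = vehicle cell control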); settings: HCT116 PTEN-deleted viability, 60 h, at 10 µM, stronger effect = lower value
[11] = RAM pathway blockade in budding yeast – dse1pr::URA3 reporter, 5-FOA selection, pilot screen (AID 869;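 active means inhibition over a set limit, the all-compound mean plus 3 SD, in both replicate runs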;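 further: 0% = DMSO wells with no growth and 100% = 10 µM 1-NA-PP1 with full growth; RAM network block rescues cells from 5-FOA so hits raise OD615 growth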); settings: S. cerevisiae dse1pr::URA3 5-FOA growth, OD615, 2 d; at 10 µM; stronger effect = higher value; strain carries analog-sensitive mutant Cbk1 kinase
[12] = RAM signaling pathway blockade in yeast – S. cerevisiae, Pdr1DBD-CYC8 efflux-inhibited sensitized strain, primary screen (AID 1298;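 active means RAM network inhibition above 8.4% in each of two replicates, 3 SD over the compound average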;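 further: 0% = DMSO untreated cells without growth and 100% = 10 µM 1-NA-PP1 full growth; higher means more yeast growth rescued from 5-FOA killing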); settings: S. cerevisiae cbk1-as DSE1-URA3 strain, 5-FOA growth OD615, 2 d; at 50 µM; stronger effect = higher value
[13] = viability of HCT116 without oncogenic beta-catenin – human colon tumor cells, pilot screen (AID 823;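 active means cell viability at or below a set limit in both duplicate runs, the limit being the all-compound median minus 4 SD, cut at about 23% in these data, passing the limit was not always enough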;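 further: 0% = wells killed by 20 µM Hyamine and 100% = untreated DMSO cell wells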); settings: HCT116 beta-catenin knockout viability, CellTiter-Glo, 60 h; at 10 µM; stronger effect = lower value
[14] = H69AR cells + 2 uM doxorubicin, measured here: viability with 2 uM doxorubicin, stronger effect = lower value
[15] = H69AR cells, compound alone cytotoxicity

| Structure (SMILES) | viability [1] | viability [2] | viability [3] | differential viability (reversal) ([4]; H69AR cells + 2 uM doxorubicin) | viability [4, 14] [%] | viability [4, 15] [%] | inhibition [5] | inhibition [6] | growth inhibition [7] | growth inhibition [8] | viability increase [9] | viability [10] | inhibition [11] | RAM network inhibition [12] | viability [13] |
| --- | --- | --- | --- | --- | --- | --- | --- | --- | --- | --- | --- | --- | --- | --- | --- |
| COc1cc(C(=O)N2CCN(c3cc(Cl)ccc3Cl)CC2)cc(OC)c1OC | 77.5% (inactive) | 20.1% (active) | 29.8% (active) | -54.3% (inactive) | 84.1 | 29.8 | -4.27% (inactive) | 0% (inactive) | -13.2% (inactive) | -8.44% (inactive) | -6.62% (inactive) | 21.5% (active) | 0.575% (inactive) | 2.03% (inactive) | – |
| CSC1=N/C(=C\C=C\c2cccs2)C(=O)S1 | 95% (inactive) | 79.5% (inactive) | – | -15.6% (inactive) | 67 | 51.4 | -1.15% (inactive) | -6.17% (inactive) | -8% (inactive) | 0.455% (inactive) | -3.44% (inactive) | 99.1% (inactive) | 1.66% (inactive) | 6.92% (inactive) | 95% (inactive) |
| O=C(c1ccc2snnc2c1)N1CCOCC1 | 101% (inactive) | 90.2% (inactive) | 102% (inactive) | 12.8% (inactive) | 88.9 | 102 | -1.73% (inactive) | -0.55% (inactive) | 0.235% (inactive) | -15.9% (inactive) | 0.28% (inactive) | 99.4% (inactive) | 1.69% (inactive) | 1.07% (inactive) | 102% (inactive) |
| COC(=O)c1ccc(NC(=O)C2C3CCC(C3)C2C(=O)O)cc1 (stereo not given) | 96% (inactive) | 113% (inactive) | 90.4% (inactive) | 0.415% (inactive) | 90 | 90.4 | 2.13% (inactive) | 6.55% (inactive) | 10.2% (inactive) | 1.67% (inactive) | -2.31% (inactive) | 93.6% (inactive) | 1.04% (inactive) | 1.43% (inactive) | 93.7% (inactive) |
| C(=N\n1cnnc1)/c1cccc(OCCOc2ccccc2)c1 | 76% (inactive) | 96.2% (inactive) | 94.6% (inactive) | 4.15% (inactive) | 90.5 | 94.6 | -4.53% (inactive) | 2% (inactive) | -7.18% (inactive) | 13.9% (inactive) | 0.62% (inactive) | 94.9% (inactive) | 1.81% (inactive) | 0.17% (inactive) | 89% (inactive) |
| FC(F)(F)c1cc(-c2ccco2)nc(NCc2ccco2)n1 | 119% (inactive) | 101% (inactive) | 62.2% (inactive) | -15.6% (inactive) | 77.8 | 62.2 | -2.7% (inactive) | 24.2% (inactive) | 3.24% (inactive) | -11.4% (inactive) | -6.31% (inactive) | 59.1% (inactive) | 1.14% (inactive) | -0.41% (inactive) | – |
| Cc1cccc(N(CC(=O)N2CCCC2)S(=O)(=O)c2ccccc2)c1C | 106% (inactive) | 112% (inactive) | 88.5% (inactive) | -0.32% (inactive) | 88.8 | 88.5 | -2.27% (inactive) | 1.82% (inactive) | -1.1% (inactive) | 4.24% (inactive) | -1.18% (inactive) | 93.6% (inactive) | 2.05% (inactive) | 3.22% (inactive) | 93.9% (inactive) |
| COc1ccccc1N1CCN(C(=O)C2CCN(S(=O)(=O)c3ccc(F)cc3)CC2)CC1 | 73% (inactive) | 70.8% (inactive) | 87.5% (inactive) | 6.62% (inactive) | 80.8 | 87.5 | -0.27% (inactive) | 8.55% (inactive) | -13.6% (inactive) | -1.89% (inactive) | -0.47% (inactive) | 84% (inactive) | 1.03% (inactive) | 4.6% (inactive) | 81.2% (inactive) |
| CC(=O)NCCc1ccc(S(=O)(=O)NCc2ccc3c(c2)OCO3)cc1 | 91% (inactive) | 91.9% (inactive) | 103% (inactive) | 12% (inactive) | 91.3 | 103 | -8.27% (inactive) | -6.18% (inactive) | -15.2% (inactive) | -5.52% (inactive) | 0.44% (inactive) | 97.1% (inactive) | 1.12% (inactive) | 1.84% (inactive) | 96.1% (inactive) |
| Cc1ccc(-c2cc(C(F)F)n3ncc(C(=O)N4CCN(c5ccccn5)CC4)c3n2)cc1 | 99.5% (inactive) | 49.2% (inactive) | – | 3.75% (inactive) | 52.2 | 56 | -6.4% (inactive) | 6.5% (inactive) | -6.85% (inactive) | 4.28% (inactive) | -5.43% (inactive) | 55.4% (inactive) | -1.01% (inactive) | 6.29% (inactive) | 54.3% (inactive) |
| c1ccc(-c2nnc(SCc3nc4ccccc4[nH]3)o2)cc1 | 94% (inactive) | 98.9% (inactive) | 88.8% (inactive) | 2.98% (inactive) | 85.8 | 88.8 | -5.6% (inactive) | 0.91% (inactive) | 7.59% (inactive) | – | -5.05% (inactive) | 88.8% (inactive) | 1.33% (inactive) | 1.69% (inactive) | 93.5% (inactive) |
